An excerpt weighted towards active compounds, which were near 4% of everything screened.
KKLEB cytotox: counter-screen for CF NF-kB inhibitors: cytotoxicity. KKLEB CF airway cells viability, ATPlite luminescence, overnight; hits give low values; cells stimulated with P. aeruginosa culture filtrate. activity change (cytotoxicity), % at 5 µM. 0.36% of 360,000 active. AID 602141;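 active = corrected activity change at or below -50% at 5 µM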
TROY NFkB inh: blocks TROY-dependent signaling in reporter cells; Q293 LMP1-TROYcd NF-kB luciferase reporter, 4 h; inhibition, % at 10 µM; 0.98% of 360,000 active; AID 1347056;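 active = compounds whose plate-normalised and pattern-corrected inhibition of the luciferase reporter signal at the single screening dose is 50% or more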
Peg3 promoter: Peg3 promoter activity inhibition | AID 588405 | 1.7% of 360,000 active | inhibition, % at 20 µM | HeLa PEG-Prom luciferase reporter, luminescence, overnight;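 active = inhibition of at least 50% at 20 µM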
HIF-2a block: inhibitors of HIF-2a | 786-0 RCC cells HIF-2a reporter, luciferase luminescence, overnight | inhibition, % at 18.8 µM | 0.72% of 360,000 active;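 active = inhibition of the luminescence signal of 40% or more relative to plate controls, in a single-dose primary screen at 18.75 µM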
CF NFkB block: inhibitors of cystic fibrosis induced NF-kB; KKLEB NF-kB-GFP reporter, PAF-induced, GFP fluorescence overnight; inhibition, % at 5 µM; 0.86% of 360,000 active; AID 588850;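 active = at least 50% inhibition at 5 µM, scaled per plate between neutral and stimulator controls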;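 also: PAF is a Pseudomonas aeruginosa culture filtrate used as stimulus; plate controls were PAF-stimulated DMSO wells for no effect and unstimulated DMSO wells for full effect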
TWEAK Fn14 block: blocks TWEAK-Fn14 interaction in a reporter cell assay; TWEAK-stimulated Fn14 reporter cells, luciferase luminescence, 8 h; inhibition, % at 10 µM; 2% of 360,000 active; AID 1159606; in the data active = inhibition above about 50%
An asterisk follows results filed as active.

Screening COc1ccc(NC(=O)CNC(=O)c2c(C)nn(C)c2Cl)cc1 returned KKLEB cytotox -2.9, TROY NFkB inh 16.7, Peg3 promoter 2.8, HIF-2a block 5.3, CF NFkB block 3.7 and TWEAK Fn14 block 14.5.
For O=C1c2ccccc2C(=O)N1CCN1CCCCC1 the results were KKLEB cytotox -7.4, TROY NFkB inh 16.2, Peg3 promoter 3.7, HIF-2a block 11.9, CF NFkB block 9.7 and TWEAK Fn14 block -0.3.
CCOC(=O)N1CCc2cc(OC)c(OC)c3c2c1cc1cc(OC)c(OC)cc13 was read as KKLEB cytotox -6.7, TROY NFkB inh 15.0, Peg3 promoter 50.8*, HIF-2a block -28.3, CF NFkB block 6.5 and TWEAK Fn14 block 54.0*.
Cc1ccc(C(=O)N2CCN3C(=O)c4ccccc4C23c2ccc(Cl)cc2)cc1 (centres undefined) was read as KKLEB cytotox -18.6, TROY NFkB inh -12.9, Peg3 promoter 26.1, HIF-2a block -4.7, CF NFkB block -22.7 and TWEAK Fn14 block 10.6.
`CCC(=O)N1CCc2cc(S(=O)(=O)NC(C(=O)N3CCN(c4ccc(F)cc4)CC3)C(C)C)ccc21` (centres undefined) gave KKLEB cytotox -0.5, TROY NFkB inh 3.6, Peg3 promoter 7.5, HIF-2a block 1.7, CF NFkB block -13.6 and TWEAK Fn14 block -2.7.
For O=C(Nc1ccc(Cl)c(S(=O)(=O)N2CCOCC2)c1)c1n[nH]c(=O)c2ccccc12 the results were KKLEB cytotox -27.9, TROY NFkB inh 3.4, Peg3 promoter 16.4, HIF-2a block 13.3, CF NFkB block 29.0 and TWEAK Fn14 block 1.0.
Screening CC(C)=CCCC(C)N(C=O)C(C)CCC=C(C)C (centres undefined) returned KKLEB cytotox 1.7, TROY NFkB inh 50.1*, Peg3 promoter -36.2, HIF-2a block -2.3, CF NFkB block -1.4 and TWEAK Fn14 block 52.7*.
For COc1cc(N)ccc1C(=O)O the results were KKLEB cytotox 7.4, TROY NFkB inh -21.4, Peg3 promoter 14.9, HIF-2a block 3.7, CF NFkB block -2.3 and TWEAK Fn14 block -0.9.
For Cc1cc(NC(=O)CCN2C(=O)/C(=C/c3ccccc3Cl)SC2=S)no1 the results were KKLEB cytotox -15.4, TROY NFkB inh 2.4, Peg3 promoter 8.7, HIF-2a block 0.3, CF NFkB block 13.5 and TWEAK Fn14 block -27.5.
Screening C/C(=N\OC(=O)c1ccc(Br)cc1)c1ccccn1 returned KKLEB cytotox 5.3, TROY NFkB inh -38.6, Peg3 promoter -101.9, HIF-2a block -23.0, CF NFkB block -4.7 and TWEAK Fn14 block 25.7.
`O=c1[nH]c(C2CCN(S(=O)(=O)c3ccccc3C(F)(F)F)CC2)nc2c1nnn2Cc1ccccc1` gave KKLEB cytotox -2.1, TROY NFkB inh 50.7*, Peg3 promoter 51.0*, HIF-2a block 13.9, CF NFkB block 1.8 and TWEAK Fn14 block -41.4.
Cc1cc(C)cc(NC(=O)COC(=O)Cc2ccccc2F)c1 was read as KKLEB cytotox 0.4, TROY NFkB inh -5.9, Peg3 promoter 5.8, HIF-2a block 8.3, CF NFkB block 17.4 and TWEAK Fn14 block 75.2*.
For O=C1CSC(c2ccccn2)N1c1ccc(Cl)c(Cl)c1 (centres undefined) the results were KKLEB cytotox -8.4, TROY NFkB inh -3.9, Peg3 promoter 11.5, HIF-2a block 18.4, CF NFkB block 2.7 and TWEAK Fn14 block 107.5*.
`CN1C(=O)C(=O)/C(=C(/O)c2ccc(Br)cc2)C1c1ccc(Cl)cc1` (centres undefined) gave KKLEB cytotox -0.8, TROY NFkB inh -9.8, Peg3 promoter -6.4, HIF-2a block 9.3, CF NFkB block -4.7 and TWEAK Fn14 block 94.8*.
`Cc1cc(NC(=O)CSc2nnc(C)o2)no1` gave KKLEB cytotox -1.4, TROY NFkB inh 2.5, Peg3 promoter 7.8, HIF-2a block 3.8, CF NFkB block 1.4 and TWEAK Fn14 block -2.3.
`CCOc1cc(-c2c(C#N)c(N)nc3c2CCc2ccccc2-3)ccc1O` gave KKLEB cytotox -8.1, TROY NFkB inh 13.9, Peg3 promoter 1.5, HIF-2a block -52.8, CF NFkB block -35.3 and TWEAK Fn14 block 75.0*.

Screening data as filed in PubChem BioAssay.
